Measured values published in PubChem BioAssay (NCI).
Compounds without any hit were thinned out: in the full panel of roughly 79,000, 15% have a hit. A number with no mark means an inactive call. The source made the active and inactive calls. No stated cut-off is given here; in the data, active means growth inhibition above about 70%; inactive means the rest.

Experiments:
[1] = NCI Yeast Anticancer Drug Screen. Data for the rad52 strain (AID 147);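 further: 0% = growth of vehicle-treated control cultures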; details: S. cerevisiae rad52 mutant growth inhibition, stronger effect = higher value
How it was run: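 Yeast strain carrying a DNA damage repair alteration was exposed to test compounds. Growth inhibition was measured relative to vehicle-treated controls.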

[2] = NCI Yeast Anticancer Drug Screen. Data for the rad50EPP+ strain (AID 151);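 further: 0% = growth of vehicle-treated control cultures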; details: S. cerevisiae rad50 mutant strain, stronger effect = higher value
How it was run: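 Yeast strain carrying rad50 alteration (rad50EPP+) exposed to compounds; growth inhibition measured relative to vehicle-treated controls.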

[3] = NCI Yeast Anticancer Drug Screen. Data for the mgt1 strain (AID 153); details: S. cerevisiae mgt1 mutant growth inhibition, stronger effect = higher value
How it was run: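 Yeast mgt1 strain (DNA repair/cell-cycle alteration panel) exposed to compounds; growth inhibition measured relative to vehicle-treated controls.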

[4] = NCI Yeast Anticancer Drug Screen. Data for the rad50 strain (AID 155);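 further: 0% = growth of vehicle-only cultures of the same strain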; details: S. cerevisiae rad50 strain growth inhibition, stronger effect = higher value
How it was run: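 Growth of the mutant yeast was measured after compound exposure and referenced to vehicle-treated cultures.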

[5] = NCI Yeast Anticancer Drug Screen. Data for the mec2-1 strain (AID 157); details: S. cerevisiae mec2-1 strain, stronger effect = higher value
How it was run: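 mec2-1 yeast strain, carrying an alteration in DNA damage repair or cell cycle control, was exposed to compounds; growth inhibition was measured relative to vehicle-treated controls.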

[6] = NCI Yeast Anticancer Drug Screen. Data for the rad14 strain (AID 159);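 further: 0% = growth of vehicle-treated control cultures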; details: S. cerevisiae rad14 strain growth inhibition, stronger effect = higher value
How it was run: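 Here, inhibition of yeast growth was measured after compound exposure, using a strain with a genetic defect in DNA damage repair and vehicle-treated cultures as the reference.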

[7] = NCI Yeast Anticancer Drug Screen. Data for the sgs1 mgt1 strain (AID 161);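 further: 0% = growth of cultures given vehicle only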; details: S. cerevisiae sgs1 mgt1 strain, stronger effect = higher value
How it was run: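 Yeast cells carrying a defined DNA-repair defect were exposed to test compounds. Growth inhibition was measured relative to vehicle-treated controls.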

[8] = NCI Yeast Anticancer Drug Screen. Data for the CLN2oe strain (AID 163);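 further: 0% = growth of vehicle-only control cultures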; details: S. cerevisiae CLN2oe strain, stronger effect = higher value
How it was run: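 Yeast cells carrying a defined cell-cycle control alteration were exposed to test compounds. Growth inhibition was scored against vehicle-treated control cultures.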

[9] = NCI Yeast Anticancer Drug Screen. Data for the cln2 rad14 strain (AID 165);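 further: 0% = growth equal to vehicle treated cultures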; details: S. cerevisiae cln2 rad14 strain, stronger effect = higher value
How it was run: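 Yeast carrying cln2 and rad14 alterations (cell cycle control and DNA damage repair) were exposed to compounds. Growth inhibition was measured against vehicle-treated controls.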

[10] = NCI Yeast Anticancer Drug Screen. Data for the bub3 strain (AID 167); details: S. cerevisiae bub3 mutant strain, stronger effect = higher value
How it was run: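 Whole-cell yeast assay. The mutant strain was incubated with compounds, and growth inhibition was determined by comparison with vehicle-treated cells.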

[11] = NCI Yeast Anticancer Drug Screen. Data for the wt2 strain (AID 169);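 further: 0% = growth of vehicle-treated yeast cultures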; details: S. cerevisiae wt2 strain growth inhibition, stronger effect = higher value
How it was run: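 Yeast cells were exposed to test compounds, and growth inhibition was measured relative to vehicle-treated controls.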

[12] = NCI Yeast Anticancer Drug Screen. Data for the mlh1 strain (AID 171);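 further: 0% = growth of vehicle-treated control cultures of the same strain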; details: S. cerevisiae mlh1 strain growth inhibition, stronger effect = higher value
How it was run: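 Yeast carrying a defined genetic alteration in DNA damage repair or cell cycle control were exposed to test compounds. Growth inhibition was measured relative to vehicle-treated controls.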

[13] = NCI Yeast Anticancer Drug Screen. Data for the sgs1 strain (AID 173);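 further: 0% = growth of vehicle-only control cultures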; details: S. cerevisiae sgs1 mutant, stronger effect = higher value
How it was run: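 Yeast mutant strains carrying defined defects in DNA damage repair or cell cycle control were exposed to test compounds. Growth inhibition was scored against vehicle-treated controls.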

[14] = NCI Yeast Anticancer Drug Screen. Data for the mlh1 rad18 strain (AID 175); details: S. cerevisiae mlh1 rad18 strain growth inhibition, stronger effect = higher value
How it was run: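 Growth inhibition of the yeast strain was measured after compound exposure and expressed relative to vehicle-treated controls. The strain carries defined defects in DNA damage repair.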

[15] = NCI Yeast Anticancer Drug Screen. Data for the rad18 strain (AID 177); details: S. cerevisiae rad18 mutant growth inhibition, stronger effect = higher value
How it was run: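 Yeast carrying a defined DNA damage repair alteration were exposed to compounds. Growth inhibition was expressed relative to vehicle-treated controls.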

[16] = at 5.0 µM (retest, dose inferred, filed as 0.5)
[17] = at 50.0 µM (retest, dose inferred, filed as 5.0)

Q: Which growth inhibition ([1]; at 1.2 µM) does the source give for `O=C1OC(C2=CC(=O)c3ccccc3C2=O)C(Cl)=C1Cl` (stereo not drawn) here?
A: 3%

Q: What about the growth inhibition ([1]; at 3.7 µM) of the same molecule?
A: 15%

Q: What about the growth inhibition ([1]; at 11.0 µM) of the same molecule?
A: 46%

Q: What about the growth inhibition ([1]; at 33.0 µM) of the same molecule?
A: 89% (active)

Q: What about the growth inhibition ([1]; at 100.0 µM) of the same molecule?
A: 91% (active)

Q: What about the growth inhibition ([2]; at 1.2 µM) of the same molecule?
A: 3%

Q: What about the growth inhibition ([2]; at 3.7 µM) of the same molecule?
A: 13%

Q: What about the growth inhibition ([2]; at 11.0 µM) of the same molecule?
A: 47%

Q: And the growth inhibition ([2]; at 33.0 µM)?
A: 81% (active)

Q: And the growth inhibition ([2]; at 100.0 µM)?
A: 82% (active)

Q: What about the growth inhibition ([3]; at 1.2 µM) of the same molecule?
A: -1%

Q: And the growth inhibition ([3]; at 3.7 µM)?
A: 0%

Q: What about the growth inhibition ([3]; at 11.0 µM) of the same molecule?
A: 1%

Q: And the growth inhibition ([3]; at 33.0 µM)?
A: 12%

Q: And the growth inhibition ([3]; at 100.0 µM)?
A: 24%

Q: What about the growth inhibition ([4]; at 1.2 µM) of the same molecule?
A: 0%

Q: And the growth inhibition ([4]; at 3.7 µM)?
A: 1%

Q: What about the growth inhibition [4, 16] of the same molecule?
A: 5%

Q: And the growth inhibition ([4]; at 11.0 µM)?
A: 11%

Q: And the growth inhibition ([4]; at 33.0 µM)?
A: 30%

Q: What about the growth inhibition [4, 17] of the same molecule?
A: 44%

Q: And the growth inhibition ([4]; at 50.0 µM)?
A: 86.3% (active)

Q: What about the growth inhibition ([4]; at 100.0 µM) of the same molecule?
A: 47%

Q: And the growth inhibition ([5]; at 1.2 µM)?
A: -1%

Q: What about the growth inhibition ([5]; at 3.7 µM) of the same molecule?
A: 6%

Q: And the growth inhibition [5, 16]?
A: 1%

Q: What about the growth inhibition ([5]; at 11.0 µM) of the same molecule?
A: 14%

Q: And the growth inhibition ([5]; at 33.0 µM)?
A: 34%

Q: And the growth inhibition [5, 17]?
A: 47%

Q: What about the growth inhibition ([5]; at 50.0 µM) of the same molecule?
A: 80.9% (active)

Q: What about the growth inhibition ([5]; at 100.0 µM) of the same molecule?
A: 56%

Q: What about the growth inhibition ([6]; at 1.2 µM) of the same molecule?
A: 0%

Q: What about the growth inhibition ([6]; at 3.7 µM) of the same molecule?
A: 4%

Q: And the growth inhibition ([6]; at 11.0 µM)?
A: 12%

Q: And the growth inhibition ([6]; at 33.0 µM)?
A: 37%

Q: What about the growth inhibition ([6]; at 100.0 µM) of the same molecule?
A: 69%

Q: And the growth inhibition [7, 16]?
A: 17%

Q: What about the growth inhibition [7, 17] of the same molecule?
A: 78% (active)

Q: And the growth inhibition ([7]; at 50.0 µM)?
A: 95.5% (active)

Q: What about the growth inhibition ([8]; at 1.2 µM) of the same molecule?
A: -2%

Q: What about the growth inhibition ([8]; at 3.7 µM) of the same molecule?
A: -13%

Q: And the growth inhibition ([8]; at 11.0 µM)?
A: -4%

Q: And the growth inhibition ([8]; at 33.0 µM)?
A: 12%

Q: What about the growth inhibition ([8]; at 100.0 µM) of the same molecule?
A: 30%

Q: And the growth inhibition [9, 16]?
A: 0%

Q: And the growth inhibition [9, 17]?
A: 51%

Q: What about the growth inhibition ([9]; at 50.0 µM) of the same molecule?
A: 95.3% (active)

Q: And the growth inhibition ([10]; at 1.2 µM)?
A: 3%

Q: And the growth inhibition ([10]; at 3.7 µM)?
A: -1%

Q: What about the growth inhibition [10, 16] of the same molecule?
A: -1%

Q: What about the growth inhibition ([10]; at 11.0 µM) of the same molecule?
A: -2%

Q: And the growth inhibition ([10]; at 33.0 µM)?
A: 2%

Q: And the growth inhibition [10, 17]?
A: 6%

Q: And the growth inhibition ([10]; at 50.0 µM)?
A: 57.4%

Q: What about the growth inhibition ([10]; at 100.0 µM) of the same molecule?
A: 12%

Q: What about the growth inhibition ([11]; at 1.2 µM) of the same molecule?
A: 1%

Q: What about the growth inhibition ([11]; at 3.7 µM) of the same molecule?
A: 1%

Q: And the growth inhibition ([11]; at 11.0 µM)?
A: 4%

Q: What about the growth inhibition ([11]; at 33.0 µM) of the same molecule?
A: 13%

Q: And the growth inhibition ([11]; at 100.0 µM)?
A: 36%

Q: And the growth inhibition ([12]; at 1.2 µM)?
A: -2%

Q: What about the growth inhibition ([12]; at 3.7 µM) of the same molecule?
A: 3%

Q: What about the growth inhibition ([12]; at 11.0 µM) of the same molecule?
A: 6%

Q: What about the growth inhibition ([12]; at 33.0 µM) of the same molecule?
A: 22%

Q: And the growth inhibition ([12]; at 100.0 µM)?
A: 13%

Q: And the growth inhibition ([13]; at 1.2 µM)?
A: 4%

Q: And the growth inhibition ([13]; at 3.7 µM)?
A: 13%

Q: What about the growth inhibition ([13]; at 11.0 µM) of the same molecule?
A: 48%

Q: And the growth inhibition ([13]; at 33.0 µM)?
A: 79% (active)

Q: And the growth inhibition ([13]; at 100.0 µM)?
A: 87% (active)

Q: What about the growth inhibition [14, 16] of the same molecule?
A: 11%

Q: What about the growth inhibition [14, 17] of the same molecule?
A: 77% (active)

Q: What about the growth inhibition ([14]; at 50.0 µM) of the same molecule?
A: 94.8% (active)

Q: What about the growth inhibition ([15]; at 1.2 µM) of the same molecule?
A: 31%

Q: And the growth inhibition ([15]; at 3.7 µM)?
A: 79% (active)

Q: And the growth inhibition ([15]; at 11.0 µM)?
A: 92% (active)

Q: And the growth inhibition ([15]; at 33.0 µM)?
A: 95% (active)

Q: And the growth inhibition ([15]; at 100.0 µM)?
A: 94% (active)
